# Screens: PubChem BioAssay, several laboratories
# BH1578 lux ind = inducers of Vibrio cholerae quorum light production without autoinducers, primary screen, BH1578 luxS cqsA deficient, single point. V. cholerae BH1578 lux reporter, luminescence, 6 h. activation, % at 18.7 µM. actives 0.16% (n = 350,000); in the data active = activation mostly above about 9.7%, no sharp cut-off; inconclusive = no clear call, values can overlap the other calls; inactive = mostly below about 3.7%
# BoNT A protease = BoNT/A light chain protease inhibitors, primary screen, biochemical, flow cytometry, MLPCN library; Botulinum neurotoxin type A light chain protease (Clostridium botulinum A str. ATCC 3502); multiplex microsphere protease substrate cleavage; inhibition, % at 10 µM; actives 0.17% (n = 360,000); in the data active = inhibition above about 30%; inconclusive = no clear call, values can overlap the other calls; note: plate controls were buffer without enzyme for full effect and enzyme alone for no effect
# BJeLR lethal = MLPCN primary cell-based screen for lethality selective to Ras in HRASV12 cells. actives 0.17% (n = 300,000). inhibition, % (concentration not given with the values). BJeLR (HRASV12) viability, CellTiter-Glo ATP luminescence, 48 h; in the data active = inhibition above about 50%; inconclusive = no clear call, values can overlap the other calls
# Bead autofluor = counter-screen for toxin protease inhibitors: compound fluorescence; actives 3.1% (n = 360,000); fluorescence intensity (no concentration beside the values); compound autofluorescence counterscreen, microsphere flow cytometry; active compounds read high; in the data active = fluorescence intensity above about 16000; inconclusive = no clear call, values can overlap the other calls
# BoNT-F LC inh = BoNT/F light chain protease inhibitors, primary screen, biochemical, flow cytometry, MLPCN library | inhibition, % at 10 µM | Botulinum neurotoxin type F light chain protease (Clostridium botulinum) | actives 0.22% (n = 360,000) | AID 588497, 2011 | Multiplex microsphere protease cleavage assay; in the data active = inhibition above about 35%, passing the limit was not always enough; inconclusive = no clear call, values can overlap the other calls; note: plate controls were buffer without enzyme for full effect and enzyme alone for no effect
# Anthrax LF prot = Bacillus anthracis LF protease inhibitors, primary screen, biochemical, multiplex microsphere, MLPCN library; multiplex microsphere protease cleavage assay; inhibition, % at 10 µM; actives 0.12% (n = 360,000); in the data active = inhibition above about 30%; inconclusive = no clear call, values can overlap the other calls; note: plate controls were buffer without enzyme for full effect and enzyme alone for no effect
# BoNT-A LC CP1 = BoNT/A light chain protease inhibitors, confirmation, biochemical, flow cytometry, cherry pick 1; actives 3% (n = 720); shares compounds with BoNT-F LC inh; multiplex microsphere protease assay; inhibition, % at 10 µM; in the data active = inhibition above about 32%
# BoNT-F LC CP1 = BoNT/F light chain protease inhibitors, confirmation, biochemical, flow cytometry, cherry pick 1; shares compounds with BoNT-F LC inh; multiplex microsphere protease cleavage assay; inhibition, % at 10 µM; 720 tested, under 10 active
# LF protease CP1 = Bacillus anthracis LF protease inhibitors, confirmation, biochemical, multiplex microsphere, cherry pick 1. AID 602142, 2011. 720 tested, under 10 active. multiplex microsphere protease cleavage assay. shares compounds with BoNT-F LC inh. inhibition, % at 10 µM
# An asterisk follows results filed as active; i = inactive; ? = inconclusive; nt = no result given; + = active, no number. Shown are actives, neighbours in structure and some others; about 3.7% of the full set was active somewhere. Unless noted, the rule behind the calls is not given here.
SMILES,BH1578 lux ind,BoNT A protease,BJeLR lethal,Bead autofluor,BoNT-F LC inh,Anthrax LF prot,BoNT-A LC CP1,BoNT-F LC CP1,LF protease CP1
Brc1ccc(-c2ncc3ccccn23)cc1,1.5,1.7,-13.5,3322,-1.6,9.0,0.2,-3.9,-1.5
Cc1cc2ccccc2n1CCNC(=O)c1ccccc1,i,?,-5.8,1420,?,?,24.0,-6.4,17.4
Cc1ccc2nc(SCC(=O)O)nc(C)c2c1,i,3.4,-5.4,4380,39.7*,7.0,-0.9,-6.5,-3.9
CCC(C)(C)n1nnnc1C(c1cc2cc(C)cc(C)c2[nH]c1=O)N1CCN(C(=O)c2ccco2)CC1 (configuration not stated),i,1.1,-6.4,5067,4.8,-3.3,0.4,-0.9,2.0
CCN(Cc1ccccc1)C(c1cc2ccc(C)cc2[nH]c1=O)c1nnnn1CCOC (configuration not stated),-0.6,?,-4.1,?,i,?,3.3,-9.7,2.7
CCN(CCCNC(=O)CN1C(=O)COc2ccccc21)c1ccccc1,-1.7,30.5*,nt,5098,20.8,34.8*,0.7,-3.1,-4.2
Cc1cnc(NC(=O)c2ccc(-c3nc4ccccc4s3)o2)s1,-2.0,34.4*,-6.1,3621,-0.3,24.8,4.3,-11.9,1.5
CNc1ncnc2c1ncn2[C@H]1CN(C2CCCC2)C[C@@H](CO)O1,-0.4,-0.5,nt,2881,1.4,4.8,nt,nt,nt
Cc1ccc2cc(C(c3nnnn3C(C)(C)C)N3CCCCCC3)c(=O)[nH]c2c1 (configuration not stated),i,1.1,-5.0,10312,5.4,-1.7,0.0,-0.4,-3.5
FC(F)(F)c1ccc(CNCCc2ccc3c(c2)OCO3)cc1,-1.3,4.9,5.0,3048,71.4*,2.5,1.0,-5.7,0.8
COc1ccc(Cn2cc(CN3CC(N4CCN(CCN(C)C)CC4)CS3(=O)=O)nn2)cc1 (configuration not stated),nt,1.0,nt,5983,1.6,1.0,nt,nt,nt
O=C(NCc1ccccc1)c1cc(C2CCCN(C(=O)c3ccccc3)C2)on1 (configuration not stated),i,-0.4,nt,2956,1.1,-6.5,nt,nt,nt
Cc1cc(C)c(S(=O)(=O)N2CCN(C(=O)c3ccc(-n4nc(C)c(Cl)c4C)cc3)CC2)c(C)c1,-1.6,-0.5,nt,3940,-7.4,-2.6,nt,nt,nt
O=C(Nc1ccccc1)C1CCN(c2nccs2)CC1,0.6,40.0*,2.8,?,?,40.5*,2.3,-9.2,4.4
Cn1c(=O)c2c(ncn2CC(=O)Nc2ccccc2)n(C)c1=O,-1.4,0.1,-7.9,3256,-0.9,1.3,nt,nt,nt
Oc1ccccc1-c1nc(/C=C/c2ccccc2)nn1-c1ccccc1,-0.2,-0.8,-6.2,2042,-6.6,1.1,nt,nt,nt
Clc1ccc(-c2nc3c4ccccc4ccn3c2Cc2ccsc2)cc1,nt,-0.5,nt,7940,-6.2,-3.3,nt,nt,nt
O=C1CN(C(=O)c2ccc(Cl)c([N+](=O)[O-])c2)c2ccccc2N1,i,0.6,-2.1,3053,5.9,32.1*,0.2,0.3,0.6
COc1ccc(C(=O)NCCn2ccc3ccccc32)cc1,-0.4,53.0*,-5.4,9335,10.9,36.5*,1.6,12.9,0.6
CN(C)C(=O)c1ccc(SC(=S)NCc2ccccc2)cc1,nt,0.5,nt,5793,-9.6,2.4,nt,nt,nt
O=C1c2ccccc2C(=O)N1CCn1ccnc1,-1.4,0.5,20.9,3914,40.7*,14.2,-0.5,0.5,1.1
Cc1cccc(C(C)(C)C)c1OCCOCCN1CCCC1,-0.1,4.4,5.4,2192,37.6*,-0.3,0.9,-2.2,-2.2
Cc1ccc(-c2cn3cccnc3n2)cc1NC(=O)c1c(-c2ccccc2Cl)noc1C,-2.9,0.0,-1.8,10225,-1.2,-3.9,nt,nt,nt
N#CC1C(=O)NC(=O)C(C#N)C12CCCC(C(F)(F)F)C2 (configuration not stated),i,0.1,nt,4203,-1.4,-3.9,nt,nt,nt
COc1ccc(-n2nc(C(=O)NCC(=O)Nc3cccc(Cl)c3)c3ccccc3c2=O)cc1OC,-0.1,5.9,11.0,3717,51.2*,3.9,1.4,-1.1,-1.2
SMILES,BH1578 lux ind,BoNT A protease,BJeLR lethal,Bead autofluor,BoNT-F LC inh,Anthrax LF prot,BoNT-A LC CP1,BoNT-F LC CP1,LF protease CP1
Oc1ccc(Br)cc1C=Nc1ccc2c3c(cccc13)CC2,i,33.3*,0.8,3654,-4.6,13.3,8.3,-1.5,4.2
CCCn1c2ccccc2c2nnc(SCC(=O)OCC)nc21,-0.4,0.2,-1.9,2128,-8.3,0.0,nt,nt,nt
O=C(Nc1c(-c2ccc(Cl)cc2)[nH][nH]c1=O)c1ccc(Br)cc1,nt,0.1,nt,5363,-1.0,0.2,nt,nt,nt
Cc1cc(N2CCN(c3ccccc3)CC2)n2nnnc2n1,7.4,1.0,0.8,2712,4.7,3.8,nt,nt,nt
CN1CCN(C(=O)c2cc(Cl)cc(Cl)c2)CC1,-0.3,0.4,0.3,4133,?,-9.2,nt,nt,nt
CCN(CC)c1ccc(C(=O)NC(=S)N2CCN(Cc3ccc4c(c3)OCO4)CC2)cc1,0.7,-12.8,13.4,22907*,51.4*,5.6,-11.9,-5.3,-2.9
COc1ccc(N2CCN(C(=O)COC(=O)CNC(=O)c3ccc(C)cc3)CC2)cc1,-4.2,?,20.2,4329,?,?,nt,nt,nt
NC(=O)Cn1nc(-c2ccccc2)nc1-c1ccccc1,-0.8,-2.3,-0.3,4464,?,31.0*,-2.3,-5.6,4.5
CC(=O)Nc1ccc(-c2ccnc3c2CC(C(=O)Nc2cccc(N(C)C)c2)O3)cc1 (configuration not stated),-0.4,-0.1,nt,3663,0.3,-5.3,nt,nt,nt
